# A selection: hits, their analogues and other compounds. The true share with any hit is near 1.6%.
# Vc quorum ag = induces V. cholerae light production without autoinducers. activation, % at 18.7 µM. 350,000 tested, 0.16% active. V. cholerae BH1578 lux reporter, luminescence, 6 h; in the data active = activation mostly above about 9.7%, no sharp cut-off; inconclusive = no clear call, values can overlap the other calls; inactive = mostly below about 3.7%
# PrP 5UTR inh = inhibition of PrP 5' UTR reporter expression. 340,000 tested, 0.35% active. AID 488862. cell-based PrP 5' UTR mRNA reporter, plate reader. inhibition, % (concentration not given with the values); in the data active = inhibition above about 52%; note: 0 = median of the neutral control wells
# PfHsp40 yeast = compounds rescuing yeast from Plasmodium falciparum HSP40 toxicity; 340,000 tested, 0.68% active; S. cerevisiae expressing PfHsp40, growth rescue, ATP luminescence; AID 504582; growth rescue, % at 12.5 µM; in the data active = growth rescue above about 28%, passing the limit was not always enough; inconclusive = no clear call, values can overlap the other calls;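 note: yeast W303a lacking pdr1 and pdr3 grown in galactose medium; growth measured after three days at 30 °C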
# SSB-PriA inh = blocks PriA binding to SSB C-terminal tail; AlphaScreen SSBct-PriA binding, biotinylated peptide; 430,000 tested, 0.6% active; inhibition, % at 33 µM; in the data active = inhibition mostly above about 37%, no sharp cut-off; inactive = mostly below about 20%;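 note: plate controls were negative control peptide for no effect and reference peptide for full effect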
# SARS 3CLpro inh = SARS-CoV 3CLpro protease inhibition; recombinant SARS-CoV 3CLpro, quenched FRET peptide cleavage; inhibition, % at 6 µM; 290,000 tested, 0.14% active; in the data active = inhibition above about 12%
# PrPC surface inh = reduces human prion protein on the cell surface. P04156. cell surface PrPC, TR-FRET read-out. inhibition, % at 13.8 µM. 370,000 tested, 0.43% active. AID 720596; in the data active = inhibition above about 24%; note: 0% = median of the test wells and 100% = reference compound wells
# Active calls of the source: *; i = inactive; ? = inconclusive; nt = not tested or not shown.
SMILES,Vc quorum ag,PrP 5UTR inh,PfHsp40 yeast,SSB-PriA inh,SARS 3CLpro inh,PrPC surface inh
O=[N+]([O-])c1cc(S(=O)(=O)Nc2ccccc2)ccc1N1CCN(c2ccc(O)cc2)CC1,i,-19,1,43*,0,4
COC(=O)c1ccc2c(c1O)C(=O)c1ccccc1C2=O,0,-24,342*,35,-1,-7
CCOc1ccccc1NC(=O)Cn1c(C)cc(C)c(-c2nc(-c3ccccc3)no2)c1=O,nt,nt,nt,-17,nt,nt
CCOc1ccc(NC(=O)c2cccn(Cc3cc(C)ccc3C)c2=O)cc1,nt,nt,nt,-24,nt,nt
COc1ccc(-c2ccnc(SCC(=O)N3CCN(c4ccccc4)CC3)n2)cc1,i,-9,105*,-2,-1,7
CN1C(=O)N(CC(=O)Nc2nc(-c3ccccn3)cs2)C(=O)C12CCCCC2,nt,nt,nt,101*,nt,nt
O=C(Nc1nc(-c2ccccc2)c(-c2ccccc2)o1)c1ccc(F)cc1,i,11,418*,-12,1,1
Cc1csc(NC(=O)CSc2nnc3ccc(-c4cccc([N+](=O)[O-])c4)nn23)n1,nt,nt,nt,-8,nt,nt
O=S(=O)(Nc1ccccc1)c1ccc(Oc2ncc(C(F)(F)F)cc2Cl)cc1,-1,-4,282*,-6,8,5
Fc1ccccc1COc1ccc(Br)cc1CNCc1cccnc1,0,-10,-2,-3,-3,5
CCCCNC(=S)NCc1ccc2c(c1)cc(C)n2C,0,-37,0,83*,3,9
O=C(NCc1ccccn1)C(=O)NCC1OCCN1S(=O)(=O)c1ccc([N+](=O)[O-])cc1 (configuration not stated),0,0,107*,1,-4,-32
CC(C)CCN1C(=O)C(C)(C)COc2cc(NC(=O)c3ccc(Cl)c([N+](=O)[O-])c3)ccc21,nt,nt,nt,9,nt,nt
CCc1nnc(NC(=O)c2c3c(nn2C2CCS(=O)(=O)C2)CCC3)s1 (configuration not stated),nt,nt,nt,-21,nt,nt
CCCCCCCc1ccc(-c2ccc(O)cc2)nc1,0,-51,253*,-11,5,11
COc1ccccc1OCC(=O)Nc1ccc2c(c1)N(C)C(=O)C(C)(C)CO2,nt,nt,nt,24,nt,nt
COC(=O)c1sc(-c2ccc(C(C)(C)C)cc2)cc1NC(=O)COCC(=O)O,i,-58,33*,16,10,-6
COc1ccc(NC(=O)C(=O)NN=Cc2ccc(CNC(=O)C(=O)Nc3ccc(C)c(C)c3)o2)c(OC)c1,nt,nt,nt,4,nt,nt
Cc1cc2cc(CNC(=S)Nc3ccccc3Cl)ccc2n1C,nt,nt,nt,34,nt,nt
CC(=O)N1CCc2cc(S(=O)(=O)Nc3ccc(C)cc3C)ccc21,i,-14,2,-12,4,12
CC(C)C1/C(=N/O)CC(c2ccccc2)NC1c1ccccc1 (configuration not stated),-1,-8,49*,nt,2,-3
Cc1ccc2[nH]c(=O)c(C3C(C#N)=C(N)Oc4c3ccc3cccnc43)cc2c1 (configuration not stated),-1,-15,84*,-3,0,-4
COc1ccc(CNC(=O)COC(=O)c2c[nH]c(=O)[nH]c2=O)cc1OC,-1,-22,34*,-17,2,-2
CCSc1nnc(NC(=O)CCn2c(=O)sc3ccccc32)s1,nt,nt,nt,3,nt,nt
CCOC(=O)c1cc2c(ccn2C)n1Cc1cc(C)ccc1C,7,-23,-1,41*,-4,5
SMILES,Vc quorum ag,PrP 5UTR inh,PfHsp40 yeast,SSB-PriA inh,SARS 3CLpro inh,PrPC surface inh
COc1ccc(OC)c(Nc2nc(CC(=O)NCCc3c[nH]c4ccccc34)cs2)c1,nt,nt,nt,16*,nt,nt
c1ccc(-c2nc(NC3CCCC3)c3ccccc3n2)nc1,nt,nt,nt,120*,nt,nt
O=C(Nc1ccn2nccc2c1)c1ccccc1Cl,nt,nt,nt,-10,nt,nt
COCCN1CCCc2ccc(NC(=O)c3ccc(Br)o3)cc21,nt,nt,nt,48,nt,nt
C/C(=N\OCC(=O)N/N=C/c1ccccc1O)c1cccs1,33*,-15,2,nt,6,-2
O=C(COc1ccc([N+](=O)[O-])cc1)NN=Cc1cc([N+](=O)[O-])ccc1N1CCOCC1,nt,nt,nt,1,nt,nt
c1ccc(Nc2ccccc2Nc2ccccn2)nc1,i,-24,0,10,-192,6

# High-throughput results (PubChem BioAssay)
